Sampled rows, rich in hits. Any-hit rate of the full collection: about 14%.
CRE Fsk mod: CRE-bla signaling modulation under forskolin stimulation. CHO CRE-bla reporter (cAMP response element driving beta-lactamase), forskolin EC10, beta-lactamase ratio. Potency, µM (top dose mostly 38.2 µM), for inactives: top-dose activity change, negative = inhibition, usual class: activators. 2.5% of 71,000 active. AID 662; active means well fitted activation curve with a large enough effect in the signal ratio, with a control signal flat, not every such curve was filed as active; inconclusive means small, poorly fitted or top-dose-only effect, or effect the other way, or a change in a side signal; the % refers to the signal ratio; further: potency means the concentration at half of the fitted maximal effect; % of control where 0% means no effect
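AC50 values, positive or negative, reflect shifts in EC10 NKH 477-induced CRE-bla reporter activity in CHO cells. Incubation lasted 3 h at 37 °C before CCF4 substrate (2 h, room temperature) and ratiometric 460/530 nm reading.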
4-MU autofl: compound fluoresces in the 4-MU spectral region; compound autofluorescence, 340/450 nm, 4-MU equivalents; hits give high values; 11% of 59,000 active; max dye-equivalent concentration, M; in the data active means max dye-equivalent concentration above about 10 nM; inconclusive means mostly about 1.1 nM to 9.6 nM
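Compounds in 100 mM Tris, pH 8.0, incubated 15 min at room temperature, then fluorescence read at 340 nm excitation/450 nm emission. Signal converted to 4-MU dye-equivalent concentration using an on-plate six-point 4-MU standard curve.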
HSD17B inh: inhibitors of human HSD17B10 dehydrogenase; Potency, µM (titrated, usually from 57.1 µM), for the others: top-dose activity change, negative = inhibition, actives largely listed as inhibitors; recombinant HSD17B10, NADH fluorescence kinetic; AID 893; 7.6% of 75,000 active;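 further: the protocol describes HADH2 (HSD17B10) and not the HSD17B4 of the title; potency means the concentration at half of the fitted maximal effect; on the % scale 0 is the no-effect control and ±100 the full control effect; nearly all actives have a fitted effect of over 70% in size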
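His-tagged E. coli-expressed HADH2 at 20 nM in 100 mM Tris-HCl pH 9.0 with 0.01 % Tween-20, preincubated 15 min with compound at room temperature. Reaction with 1 mM NAD+ and 90 uM beta-hydroxybutyryl coenzyme A; NADH fluorescence (360/450 nm) read kinetically over 4 min, last minus first point.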
A350 autofl: A350 region autofluorescence | Compound autofluorescence, 340/450 nm, Alexa 350 dye-equivalents; hits give high values | max dye-equivalent concentration, M | 11% of 59,000 active | AID 590; in the data active means max dye-equivalent concentration above about 10 nM; inconclusive means mostly about 1.1 nM to 9.6 nM
AID923: qHTS Assay for Allosteric/Competitive Inhibitors of Caspase-1: Spectroscopic Profiling in AFC Spectral Region; compound fluorescence, AFC spectral region (405/520 nm); Potency, µM (top dose mostly 57.5 µM), inactives show at the top dose fluorescence increase, hits mostly activators; 1.1% of 75,000 active; AID 923, 2007; further: potency means the concentration at half of the fitted maximal effect; 0% is about no effect
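Baseline compound fluorescence (AFC region, 405 nm ex/520 nm em) taken from the intercept of kinetic reads with 50 nM caspase-1 and 5 uM Ac-WEHD-AFC; normalized to an on-plate AFC standard curve; compounds titrated up to 57 uM.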
HADH2 inhib: HADH2 (human) dehydrogenase inhibition; recombinant HADH2, NADH fluorescence, beta-hydroxybutyryl-CoA; 3.4% of 73,000 active; Q99714; AID 886; Potency, µM (top dose mostly 57.1 µM), for the others: at the top dose activity change, negative = inhibition, usual class: inhibitors; further: potency means the concentration at half of the fitted maximal effect; on the % scale 0 is the no-effect control and ±100 the full control effect; nearly all actives have a fitted effect of over 60% in size
Target sequence (Q99714 whole entry, looked up, one chain of several): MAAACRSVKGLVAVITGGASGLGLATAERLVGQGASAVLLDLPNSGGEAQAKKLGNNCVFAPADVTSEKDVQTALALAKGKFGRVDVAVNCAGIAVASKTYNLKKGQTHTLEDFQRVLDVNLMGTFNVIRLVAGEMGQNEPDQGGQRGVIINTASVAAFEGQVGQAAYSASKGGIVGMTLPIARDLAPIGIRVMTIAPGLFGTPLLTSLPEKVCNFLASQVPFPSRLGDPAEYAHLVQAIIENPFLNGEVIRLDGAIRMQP
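Buffer 100 mM Tris-HCl pH 9.0/0.01% Tween-20; HADH2 20 nM; NAD+ 1 mM; beta-hydroxybutyryl-CoA 90 uM (all final). 15 min cpd preincubation, RT.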
CHO via 24h: cytotoxicity in CRE-bla CHO cells at 24 h. shares compounds with CRE Fsk mod. CRE-bla CHO viability, ATP luminescence, 24 h. activity, negative = viability loss, % at 46.1 µM. 120 tested, under 10 active. AID 905
CHO tox 40h: CHO cell toxicity at 40 h by ATP luminescence. shares compounds with CRE Fsk mod. AID 906. CRE-bla CHO viability, ATP luminescence, 40 h. Potency, µM, inactives show max response, actives largely listed as inhibitors. 120 tested, under 10 active
CREB luc CRC: confirmation of CRE signaling potentiators in HEK293 CREB reporter cells. shares compounds with CRE Fsk mod. HEK293 CRE-luc2P, NKH477 EC10 potentiation, luminescence, 4 h. Potency, µM (top dose mostly 38.3 µM), for inactives: at the highest dose activity, positive = activation, hits mostly activators. 80% of 120 active. AID 907
* hit, by the source's call; i = inactive; u = inconclusive; x = no result given. Unless noted, the call rests on the fitted dose curve; in most records, active means well fitted curve in the direction sought with a large enough effect; inconclusive means small, poorly fitted or top-dose-only effect, or another doubt; inactive means no such curve, though single readings can be large; an effect the other way counts as inactive or inconclusive.

SMILES	CRE Fsk mod	4-MU autofl	HSD17B inh	A350 autofl	AID923	HADH2 inhib	others
NC(=NCCC[C@@H](N)C(=O)O)N[N+](=O)[O-]	-2%	i	x	i	x	-6%
CCc1ccc(OCCCN=C(C)c2c(O)n(C)c(=O)n(C)c2=O)cc1	-16%	x	-14%	x	2%	-10%
CCn1c(=O)n(CC(=O)N2CCC3(CC2)OCCO3)c(=O)c2ccccc21	2%	i	-25%	i	-1%	25µM*
C/C=C1\C[C@H](C)[C@](O)(CO)C(=O)OCC2=CCN3CC[C@@H](OC1=O)[C@@H]23	u	i	x	i	x	-21%
Cn1c(O)c(C=NCCOc2ccc(Cl)cc2)c(=O)n(C)c1=O	10µM*	x	4%	x	-1%	-4%	CHO via 24h=1;CHO tox 40h=-13%;CREB luc CRC=13µM*
COc1ccc(N=C(C)c2c(O)n(C)c(=O)n(C)c2=O)c(OC)c1	u	i	1%	i	0%	10%	CHO via 24h=-3;CHO tox 40h=-13%;CREB luc CRC=13µM*
C/C=C1/C[C@@H](C)[C@](O)(CO)C(=O)OCC2=CCN3CC[C@@H](OC1=O)C23 (stereo partly drawn)	x	x	19%	x	0%	x
ClC(Cl)=C(Cl)Cl	-5%	x	6%	x	-2%	2%
CCC(=NCCOc1ccc(Cl)cc1)c1c(O)n(C)c(=O)n(C)c1=O	x	u	x	1.1e-08M*	x	x
CN1CCN(C(=O)Cc2nc3ccccc3[nH]2)CC1	-2%	u	-5%	1e-08M*	7%	3%
C#CCN[C@@H](C)Cc1ccccc1	-2%	i	-5%	i	-3%	11%
